Measurements published in ChEMBL document CHEMBL3988442, “University of Dundee, Small-Polar-MMV Screening Library” (2021).
The campaign covered roughly 48,000 compounds. About 13,000 (27%) showed an effect of 50% or more. The list shows a part of the results.

Each compound was assayed on Wolbachia pipientis (assay: Anti-Wolbachia Cell-Based Screen). Conditions: 5 µM.
Type: functional
Parameters: scale not given: in the data most compounds retested in dose-response had high values

SMILES | Percent Effect [%]
O=C(O)C(F)(F)F.O=C1CC[C@H]2[C@H](CCN2c2ncc(F)cn2)N1c1ccccc1 | 111.8
Cc1cnc(N2CC(C(=O)N3CCOCC3)C3(CCOCC3)C2)nc1 (stereo not given) | -3.796
O=C(c1ccnnc1)N1CCO[C@H]2[C@@H](OCc3cccnc3)CC[C@@H]21 | -4.529
O=C(c1cccc(S(=O)(=O)NCCc2ccccn2)c1)N1CCOCC1 | -3.428
O=C(NCC1(O)CCSCC1)c1nccc2ccccc12 | -4.929
Cn1cccc1C(=O)N1CCCC2(CCN(CCN3CCCC3)C2=O)C1.O=C(O)C(F)(F)F (stereo not given) | -2.422
CCOCC(O)CNc1cncc(Br)c1 (stereo not given) | -4.889
O=C(c1cnc(-c2noc3cc(N4CCCC4)ccc23)s1)N1CCCC1 | 0.8579
COc1ccc(-c2cc3nn(CC(=O)NC(C)C)c(=O)n3c(C)n2)cc1 | 109.7
Cc1cc(C)n(C2CCCN(C(=O)CCCNc3ncccn3)C2)n1 (stereo not given) | 16.33
COC1CCN(CCNc2ncc(Br)cc2C)CC1 | 16.05
COCc1cc(CC2(NC3CCN(C)CC3)COC2)no1 | 4.63
Cc1noc([C@@]23CCO[C@@H]2CCN(C(=O)c2sccc2C)C3)n1 | -13.91
NCCO[C@H]1C[C@@H](O)C12CCN(C(=O)CCOc1ccccc1)CC2 | -12.3
CCSCC(C)NCc1nn(C)c2ccc(C)cc12 (stereo not given) | -30.17
Cn1ccnc1SCCNC1CCN(c2nc3ccccc3s2)CC1 | 0.5729
CN(Cc1cn[nH]c1-c1ccc(F)cc1)C(=O)CCC1CC1 | -8.61
O=C(Nc1ncc[nH]1)c1cc(-c2cccnc2)n[nH]1 | 118.3
OCCNC1CSCCc2ccccc21 (stereo not given) | -7.147
CSCC(C)N(C)S(=O)(=O)c1ccc(Cl)cc1C#N (stereo not given) | -5.71
CC(C)OCCOCC(O)CN(C)C(=O)Nc1ccc(F)cc1Cl (stereo not given) | -7.203
CC(C)(C)NC(=O)C1CSCN1S(=O)(=O)c1cccc(F)c1 (stereo not given) | 1.077
CC(=O)c1c(F)cccc1N1CCC(NS(=O)(=O)c2ccccc2)CC1 | -17.75
Cc1noc(C)c1CN1CCC(N(C)Cc2nnc(C3CC3)n2C)C1 (stereo not given) | 103.9
CCCn1nccc1-c1nccnc1CC1CCN(C(C)=O)C1 (stereo not given) | 94.67

SMILES | Percent Effect [%]
Cc1c[nH]nc1C1CN(Cc2cnn(-c3ccccc3C(=O)O)c2)C1 | 143.7
CS(=O)(=O)N1CCCCC12CCN(C(=O)c1ccccc1)C2 (stereo not given) | -1.645
Cc1ncsc1C(=O)OCCN1CCCc2ccccc21 | 101.6
CC(C)(CO)Nc1ccc(-c2nc(-c3ccccc3F)no2)cn1 | -13.37
O=C(NCc1cnc2n1CCN(CC1CC1)C2)C1CC1.O=C(O)C(F)(F)F | 80.69
CCc1nccn1CCCNC(=O)CN1CCN(c2ncccn2)CC1 | -11.95
COc1ccc(CN(C)C2CSCCSC2)c2cccnc12 | -27.46
O=C(NCC1CC1)[C@@H]1CC[C@@H]2[C@@H](CCN2CCOCc2ccccc2)O1 | -46.75
CCn1c(C2CCN(C(=O)c3cc(CC(C)C)on3)CC2)nn(C)c1=O | 100.4
O=C(Nc1ccc(-c2csnn2)cc1)N1CCN2CCCCC2C1 (stereo not given) | 5.858
COCCCC1(C(=O)O)CCCN(Cc2cc3c(cc2C)OCCO3)C1 (stereo not given) | -2.058
CN(C)c1cccc(C2CCN(c3ncccn3)CC2)n1 | 105.5
Cc1ccc2[nH]c(CO[C@H]3CN(C(=O)C4CC4)C[C@H]3F)nc2c1 | -10.96
Cc1cc(NC(=O)CN(C)C2CCCN(c3cccnn3)C2)on1 (stereo not given) | 99.52
COc1ccc(NC(=O)c2cccc(CN3CCCC3C)c2)cc1OC (stereo not given) | 8.38
CN(Cc1cnn(C)c1)C(=O)NCc1nnc2n1CCC2 | -11.71
Cc1noc(-c2ccc(N3CCCC(C(=O)c4nccn4C)C3)nc2)n1 (stereo not given) | 20.25
CN(C)C(=O)CO[C@H]1COCCN(C2CCOCC2)C1 | -5.811
Cc1nc(C(C)(C)NCc2ncc(C3CC3)o2)sc1C | -9.268
O=C1C(NCc2cccc(O)c2)CCN1Cc1ccccc1 (stereo not given) | 0.7589
CNC(=O)c1coc(-c2csc(C)n2)c1 | 7.776
O=C(c1ccc(Cl)s1)N1CC(c2nc(-c3ccc[nH]c3=O)no2)C1 | -1.237
CCS(=O)(=O)N1C[C@@H](c2ccccc2)[C@@]2(CCNC2=O)C1 | 107.9
CCn1nc(C)c2nc(C(C)C)nc(NCCCO)c21 | 5.791
O=C1COc2cc(C(=O)N3CCCC(n4ccnc4)C3)ccc2N1 (stereo not given) | -12.82

SMILES | Percent Effect [%]
CCC(CNC(=O)c1ccco1)N1CCc2ccccc2C1 (stereo not given) | 8.519
Cc1cc(C)nc(C2(C)CCCN2CCO)n1 (stereo not given) | 123.6
Cc1nc(C)n(CC(C)C(=O)N2CCC(NS(C)(=O)=O)CC2)n1 (stereo not given) | -0.2261
Cc1cc(N2CCOC(c3ccc(C(N)=O)cn3)C2)ncn1 (stereo not given) | 105.9
CCCNC(=O)Nc1ccn(CCCOC)n1 | -11.06
CCC(NC(=O)NC1CCN(S(C)(=O)=O)CC1)c1cccs1 (stereo not given) | 5.409
CCc1n[nH]c(C2CN(Cc3nccn3CC)CCO2)n1 (stereo not given) | -1.514
Cc1ncc(CNC(=O)N(C)C2CCN(c3ccccc3)C2=O)s1 (stereo not given) | -4.731
Cc1c(-c2c(-c3ccccc3)ncn2[C@@H](C(=O)O)[C@H](C)O)cnn1C | -13.76
CCN(Cc1cc(Cl)ccc1OC)Cc1cc(C)nn1C | -10.03
COc1cccc2c1OCCCN(Cc1c[nH]nc1C(=O)O)C2 | 0.6416
CC1c2ncc(COc3cccnc3)n2CCN1Cc1cnn(C)c1.O=C(O)C(F)(F)F.O=C(O)C(F)(F)F (stereo not given) | 101.1
CCC(=O)N1CCN(C(=O)NCc2c(C)cc(C)cc2C)CC1 | 2.244
Cc1ccccc1C(=O)NCc1ccc(N2CCNC(=O)C2)c(F)c1 | -11.32
COCCCNC(=O)CN(C)C(=O)c1cc(C)sc1C | -3.68
c1ccc(CN2CCC(Cc3noc(C4CC4)n3)CC2)cc1 | 27.3
CNC(=O)c1ccccc1-c1ccc(S(C)(=O)=O)cc1 | 101.9
COc1cccc(CNC(=O)Nc2ccc3[nH]nnc3c2)c1OC | -10.07
O=C1N(Cc2cccc(F)c2F)CCCC1(O)CNCc1ccccn1 (stereo not given) | -29.29
Cc1ccc(C(=O)NCCCn2cncn2)c(=O)[nH]1 | 0.33
Cc1cnn(CC2CCCCN2C(=O)c2ccc(N(C)C)nc2)c1 (stereo not given) | 89.91
Cc1ccc(N(CC(=O)NCc2nnc3n2CCC3)S(C)(=O)=O)cc1 | -5.606
Cc1ccc(NC2CCN(C(=O)CCc3c(C)noc3C)CC2)nn1 | 116
CCOc1cccc(CN(Cc2cnn(C)c2)CC(C)C)c1O | 5.177
O=C(Cc1ccccc1Cl)Nc1ccn(CCN2CCOCC2)n1 | -48.65

SMILES | Percent Effect [%]
CN(C(=O)c1cccc2[nH]ncc12)C1CCN(c2ccccn2)CC1 | -1.361
Cn1ccnc1CCNS(=O)(=O)c1cccc(Br)c1 | 11.32
Cc1nc(NC2(CN3CCCCC3)CCCCC2)c2cnn(C)c2n1 | 98.05
CCc1ncc2c(n1)CN(CC(=O)N1CCc3sccc3C1)CC2 | 0.7848
O=C(c1nc2c(s1)CCCN2C(=O)C1CC1)N1CCOCC1 | 0.08995
COc1cccc(C(O)CN2CCN(c3cccc(C)c3)CC2)c1 (stereo not given) | 140.6
O=C(O)CCCc1ccc2c(c1)CC(=O)N2 | -9.679
O=C1NCCN(CC2CCCCC2)C1CC(=O)N1CCc2n[nH]cc2C1 (stereo not given) | -15.6
CS(=O)(=O)N1CCC2(CC1)CC(NCc1ccco1)c1ccccc12.O=C(O)C(F)(F)F (stereo not given) | 91.69
CSCc1ccc(C(=O)N2CCN(CC(C)O)CC2)cc1 (stereo not given) | 99.74
CC(=O)NC(Cc1c[nH]c2cc(F)ccc12)C(=O)Nc1cnn(C)c1 (stereo not given) | -8.595
CC(C)(Oc1ccc2c(c1)CCCC2=O)C(=O)NCc1ccco1 | -1.632
COc1cccc(CN2CCC(c3cc(O)nc(C)n3)C2)c1.O=C(O)CC(O)(CC(=O)O)C(=O)O (stereo not given) | -8.452
CCn1ccnc1CN(C)c1cc(C2CC2)ncn1 | 1.234
Cc1nc(CCCNC(=O)c2coc(CN3CCOCC3)c2)sc1C | -5.742
Cn1cncc1CNC1CC2(CCN(CC3CC3)CC2)c2ccccc21.O=C(O)C(F)(F)F.O=C(O)C(F)(F)F (stereo not given) | -10.77
CC(C)c1ccc(OCCNC(=O)c2ccoc2)cc1 | 6.267
c1n[nH]cc1CCCN1CCC(OC2CCCCC2)CC1 | 7.391
COc1ccc(CN2CCn3cc(CN4CCCCC4)nc3C2)cc1.O=C(O)C(F)(F)F.O=C(O)C(F)(F)F | 13.43
NC(=O)CCNC(=O)NCC1(c2ccccc2Cl)CCC1 | -8.555
COC(=O)c1ccc2c(-c3ccnc(NCCO)n3)c[nH]c2c1 | 85.03
Cc1cc(-c2cccnc2)nc(C2CCCN2S(C)(=O)=O)n1 (stereo not given) | 97.49
O=C(O)C(F)(F)F.O=C(O)C(F)(F)F.c1cncc(C2COC3(CCN(CC4CCOCC4)CC3)C2)c1 (stereo not given) | 107.8
CCN1C(=O)C(c2ccccc2)CC12CCN(Cc1cccnc1)CC2.O=C(O)C(F)(F)F.O=C(O)C(F)(F)F (stereo not given) | -2.584
CCN1CCC2(CC1)CN(C(C)=O)c1ccc(C)cc12 | -4.945
